# Results published in PubChem BioAssay (NCI).
# The panel holds about 79,000 compounds, 15% with a hit somewhere; the sample as a whole holds those more often. Calls of active or inactive are those of the source. Rule as the data show it: active = growth inhibition above about 70%; inactive = the rest.
# Assays:
# [1] = NCI Yeast Anticancer Drug Screen. Data for the mec2-1 strain (AID 157); conditions: S. cerevisiae mec2-1 strain, hits give high values
# In short: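 mec2-1 yeast strain, carrying an alteration in DNA damage repair or cell cycle control, was exposed to compounds; growth inhibition was measured relative to vehicle-treated controls.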
# [2] = NCI Yeast Anticancer Drug Screen. Data for the rad14 strain (AID 159);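 also: 0% = growth of vehicle-treated control cultures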; conditions: S. cerevisiae rad14 strain growth inhibition, hits give high values
# In short: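 Vehicle-treated cultures served as the baseline for growth inhibition of a DNA repair-mutant yeast strain exposed to each compound.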
# [3] = NCI Yeast Anticancer Drug Screen. Data for the sgs1 mgt1 strain (AID 161);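 also: 0% = growth of cultures given vehicle only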; conditions: S. cerevisiae sgs1 mgt1 strain, hits give high values
# In short: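 Percent growth inhibition was derived by comparing compound-exposed mutant yeast with vehicle-exposed cultures. The strain carries alterations in DNA damage repair.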
# [4] = NCI Yeast Anticancer Drug Screen. Data for the CLN2oe strain (AID 163);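 also: 0% = growth of vehicle-only control cultures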; conditions: S. cerevisiae CLN2oe strain, hits give high values
# In short: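 Yeast cells carrying a defined cell-cycle control alteration were exposed to test compounds. Growth inhibition was scored against vehicle-treated control cultures.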
# [5] = NCI Yeast Anticancer Drug Screen. Data for the cln2 rad14 strain (AID 165);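 also: 0% = growth equal to vehicle treated cultures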; conditions: S. cerevisiae cln2 rad14 strain, hits give high values
# In short: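 Yeast carrying cln2 and rad14 alterations (cell cycle control and DNA damage repair) were exposed to compounds. Growth inhibition was measured against vehicle-treated controls.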
# [6] = NCI Yeast Anticancer Drug Screen. Data for the bub3 strain (AID 167); conditions: S. cerevisiae bub3 mutant strain, hits give high values
# In short: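 Inhibition values come from growth of compound-treated mutant yeast normalised to vehicle-treated controls.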
# [7] = NCI Yeast Anticancer Drug Screen. Data for the wt2 strain (AID 169);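 also: 0% = growth of vehicle-treated yeast cultures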; conditions: S. cerevisiae wt2 strain growth inhibition, hits give high values
# In short: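 Yeast cells were exposed to test compounds, and growth inhibition was measured relative to vehicle-treated controls.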
# [8] = NCI Yeast Anticancer Drug Screen. Data for the mlh1 strain (AID 171);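 also: 0% = growth of vehicle-treated control cultures of the same strain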; conditions: S. cerevisiae mlh1 strain growth inhibition, hits give high values
# In short: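 Yeast carrying a defined genetic alteration in DNA damage repair or cell cycle control were exposed to test compounds. Growth inhibition was measured relative to vehicle-treated controls.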
# [9] = NCI Yeast Anticancer Drug Screen. Data for the sgs1 strain (AID 173);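 also: 0% = growth of vehicle-only control cultures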; conditions: S. cerevisiae sgs1 mutant, hits give high values
# In short: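 Yeast mutant strains carrying defined defects in DNA damage repair or cell cycle control were exposed to test compounds. Growth inhibition was scored against vehicle-treated controls.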
# [10] = NCI Yeast Anticancer Drug Screen. Data for the mlh1 rad18 strain (AID 175); conditions: S. cerevisiae mlh1 rad18 strain growth inhibition, hits give high values
# In short: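 Growth inhibition of the yeast strain was measured after compound exposure and expressed relative to vehicle-treated controls. The strain carries defined defects in DNA damage repair.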
# [11] = NCI Yeast Anticancer Drug Screen. Data for the rad18 strain (AID 177); conditions: S. cerevisiae rad18 mutant growth inhibition, hits give high values
# In short: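 Yeast carrying a defined DNA damage repair alteration were exposed to compounds. Growth inhibition was expressed relative to vehicle-treated controls.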
# [12] = NCI Yeast Anticancer Drug Screen. Data for the wt1 strain (AID 149);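 also: 0% = growth of vehicle-treated wt1 cultures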; conditions: S. cerevisiae wt1 strain (SPY 50644) growth inhibition, hits give high values
# In short: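 Vehicle-normalised growth inhibition; strain wt1; compound exposure.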
# [13] = NCI Yeast Anticancer Drug Screen. Data for the rad50EPP+ strain (AID 151);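 also: 0% = growth of vehicle-treated control cultures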; conditions: S. cerevisiae rad50 mutant strain, hits give high values
# In short: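 Yeast strain carrying rad50 alteration (rad50EPP+) exposed to compounds; growth inhibition measured relative to vehicle-treated controls.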
# [14] = NCI Yeast Anticancer Drug Screen. Data for the mgt1 strain (AID 153); conditions: S. cerevisiae mgt1 mutant growth inhibition, hits give high values
# In short: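 Yeast mgt1 strain (DNA repair/cell-cycle alteration panel) exposed to compounds; growth inhibition measured relative to vehicle-treated controls.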
# [15] = NCI Yeast Anticancer Drug Screen. Data for the rad50 strain (AID 155);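 also: 0% = growth of vehicle-only cultures of the same strain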; conditions: S. cerevisiae rad50 strain growth inhibition, hits give high values
# In short: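 A DNA repair-deficient yeast mutant serves as the test organism; compound-induced growth inhibition is calculated against vehicle-treated cells.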
# [16] = at 5.0 µM (retest, dose inferred, filed as 0.5)
# [17] = at 50.0 µM (retest, dose inferred, filed as 5.0)
smiles,measurement,setting,value
CCOc1nc(OCC)nc(-c2cccn2-c2ccccc2)n1,growth inhibition,[1]; at 100.0 µM,93% (active)
same,growth inhibition,[2]; at 1.2 µM,-11% (inactive)
same,growth inhibition,[2]; at 3.7 µM,-8% (inactive)
same,growth inhibition,[2]; at 11.0 µM,-1% (inactive)
same,growth inhibition,[2]; at 33.0 µM,13% (inactive)
same,growth inhibition,[2]; at 100.0 µM,90% (active)
same,growth inhibition,[3]; [16],-13% (inactive)
same,growth inhibition,[3]; [17],74% (active)
same,growth inhibition,[4]; at 1.2 µM,-2% (inactive)
same,growth inhibition,[4]; at 3.7 µM,0% (inactive)
same,growth inhibition,[4]; at 11.0 µM,11% (inactive)
same,growth inhibition,[4]; at 33.0 µM,6% (inactive)
same,growth inhibition,[4]; at 100.0 µM,91% (active)
same,growth inhibition,[5]; [16],55% (inactive)
same,growth inhibition,[5]; [17],83% (active)
same,growth inhibition,[6]; at 1.2 µM,19% (inactive)
same,growth inhibition,[6]; at 3.7 µM,36% (inactive)
same,growth inhibition,[6]; [16],14% (inactive)
same,growth inhibition,[6]; at 11.0 µM,32% (inactive)
same,growth inhibition,[6]; at 33.0 µM,43% (inactive)
same,growth inhibition,[6]; [17],87% (active)
same,growth inhibition,[6]; at 100.0 µM,94% (active)
same,growth inhibition,[7]; at 1.2 µM,-3% (inactive)
same,growth inhibition,[7]; at 3.7 µM,8% (inactive)
same,growth inhibition,[7]; at 11.0 µM,1% (inactive)
same,growth inhibition,[7]; at 33.0 µM,38% (inactive)
same,growth inhibition,[7]; at 100.0 µM,95% (active)
same,growth inhibition,[8]; at 1.2 µM,-25% (inactive)
same,growth inhibition,[8]; at 3.7 µM,-6% (inactive)
same,growth inhibition,[8]; at 11.0 µM,-12% (inactive)
same,growth inhibition,[8]; at 33.0 µM,2% (inactive)
same,growth inhibition,[8]; at 100.0 µM,89% (active)
same,growth inhibition,[9]; at 1.2 µM,16% (inactive)
same,growth inhibition,[9]; at 3.7 µM,15% (inactive)
same,growth inhibition,[9]; at 11.0 µM,14% (inactive)
same,growth inhibition,[9]; at 33.0 µM,43% (inactive)
same,growth inhibition,[9]; at 100.0 µM,95% (active)
same,growth inhibition,[10]; [16],86% (active)
same,growth inhibition,[10]; [17],100% (active)
same,growth inhibition,[10]; at 50.0 µM,80.2% (active)
same,growth inhibition,[11]; at 1.2 µM,-4% (inactive)
same,growth inhibition,[11]; at 3.7 µM,15% (inactive)
same,growth inhibition,[11]; at 11.0 µM,19% (inactive)
same,growth inhibition,[11]; at 33.0 µM,19% (inactive)
same,growth inhibition,[11]; at 100.0 µM,93% (active)
CN(C)CCn1c2ccccc2c2nc3cc4ccccc4cc3nc21,growth inhibition,[12]; at 1.2 µM,15% (inactive)
same,growth inhibition,[12]; at 3.7 µM,23% (inactive)
same,growth inhibition,[12]; at 11.0 µM,28% (inactive)
same,growth inhibition,[12]; at 33.0 µM,78% (active)
same,growth inhibition,[12]; at 100.0 µM,98% (active)
same,growth inhibition,[13]; at 1.2 µM,0% (inactive)
same,growth inhibition,[13]; at 3.7 µM,38% (inactive)
same,growth inhibition,[13]; at 11.0 µM,88% (active)
same,growth inhibition,[13]; at 33.0 µM,94% (active)
same,growth inhibition,[13]; at 100.0 µM,97% (active)
same,growth inhibition,[14]; at 1.2 µM,-2% (inactive)
same,growth inhibition,[14]; at 3.7 µM,4% (inactive)
same,growth inhibition,[14]; at 11.0 µM,14% (inactive)
same,growth inhibition,[14]; at 33.0 µM,69% (inactive)
same,growth inhibition,[14]; at 100.0 µM,98% (active)
same,growth inhibition,[15]; at 1.2 µM,12% (inactive)
same,growth inhibition,[15]; at 3.7 µM,34% (inactive)
same,growth inhibition,[15]; [16],48% (inactive)
same,growth inhibition,[15]; at 11.0 µM,85% (active)
same,growth inhibition,[15]; at 33.0 µM,95% (active)
same,growth inhibition,[15]; [17],95% (active)
same,growth inhibition,[15]; at 50.0 µM,89% (active)
same,growth inhibition,[15]; at 100.0 µM,98% (active)
same,growth inhibition,[1]; at 1.2 µM,-18% (inactive)
same,growth inhibition,[1]; at 3.7 µM,-10% (inactive)
same,growth inhibition,[1]; [16],26% (inactive)
same,growth inhibition,[1]; at 11.0 µM,14% (inactive)
same,growth inhibition,[1]; at 33.0 µM,70% (active)
same,growth inhibition,[1]; [17],99% (active)
same,growth inhibition,[1]; at 50.0 µM,86.6% (active)
same,growth inhibition,[1]; at 100.0 µM,98% (active)
same,growth inhibition,[2]; at 1.2 µM,-4% (inactive)
same,growth inhibition,[2]; at 3.7 µM,7% (inactive)
same,growth inhibition,[2]; at 11.0 µM,28% (inactive)
same,growth inhibition,[2]; at 33.0 µM,80% (active)
same,growth inhibition,[2]; at 100.0 µM,99% (active)
same,growth inhibition,[3]; [16],10% (inactive)
same,growth inhibition,[3]; [17],91% (active)
same,growth inhibition,[3]; at 50.0 µM,88% (active)
same,growth inhibition,[4]; at 1.2 µM,0% (inactive)
same,growth inhibition,[4]; at 3.7 µM,3% (inactive)
same,growth inhibition,[4]; at 11.0 µM,21% (inactive)
same,growth inhibition,[4]; at 33.0 µM,57% (inactive)
same,growth inhibition,[4]; at 100.0 µM,98% (active)
same,growth inhibition,[5]; [16],30% (inactive)
same,growth inhibition,[5]; [17],94% (active)
same,growth inhibition,[5]; at 50.0 µM,84.3% (active)
same,growth inhibition,[6]; at 1.2 µM,-13% (inactive)
same,growth inhibition,[6]; at 3.7 µM,10% (inactive)
same,growth inhibition,[6]; [16],13% (inactive)
same,growth inhibition,[6]; at 11.0 µM,3% (inactive)
same,growth inhibition,[6]; at 33.0 µM,72% (active)
same,growth inhibition,[6]; [17],95% (active)
same,growth inhibition,[6]; at 50.0 µM,87.6% (active)
same,growth inhibition,[6]; at 100.0 µM,98% (active)
same,growth inhibition,[8]; at 1.2 µM,2% (inactive)
same,growth inhibition,[8]; at 3.7 µM,9% (inactive)
same,growth inhibition,[8]; at 11.0 µM,33% (inactive)
same,growth inhibition,[8]; at 33.0 µM,80% (active)
same,growth inhibition,[8]; at 100.0 µM,98% (active)
same,growth inhibition,[9]; at 1.2 µM,-2% (inactive)
same,growth inhibition,[9]; at 3.7 µM,5% (inactive)
same,growth inhibition,[9]; at 11.0 µM,25% (inactive)
same,growth inhibition,[9]; at 33.0 µM,85% (active)
same,growth inhibition,[9]; at 100.0 µM,98% (active)
same,growth inhibition,[10]; [16],34% (inactive)
same,growth inhibition,[10]; [17],98% (active)
same,growth inhibition,[10]; at 50.0 µM,71.2% (active)
same,growth inhibition,[11]; at 1.2 µM,-11% (inactive)
same,growth inhibition,[11]; at 3.7 µM,-10% (inactive)
same,growth inhibition,[11]; at 11.0 µM,11% (inactive)
same,growth inhibition,[11]; at 33.0 µM,87% (active)
same,growth inhibition,[11]; at 100.0 µM,98% (active)
